# From paper PMC7862700, “An all-to-all approach to the identification of sequence-specific readers for epigenetic DNA modifications on cytosine”
# What was measured:
# Assay in all cases: DAPPL (digital affinity profiling via proximity ligation, sequencing); 10 mM Tris-HCl pH 7.5, 50 mM NaCl, 1 mM DTT, 4% glycerol, room temperature, 30 min; GST-TFs on glutathione beads, 16-mer random dsDNA library, 0.1% formaldehyde crosslink after washing; high values mean tight binding
# FEV = target: T1, FEV (Homo sapiens, UniProt Q99581 1-238); conditions: protein: recombinant; tags: N-terminal GST; dsDNA, one strand shown
# T1 sequence: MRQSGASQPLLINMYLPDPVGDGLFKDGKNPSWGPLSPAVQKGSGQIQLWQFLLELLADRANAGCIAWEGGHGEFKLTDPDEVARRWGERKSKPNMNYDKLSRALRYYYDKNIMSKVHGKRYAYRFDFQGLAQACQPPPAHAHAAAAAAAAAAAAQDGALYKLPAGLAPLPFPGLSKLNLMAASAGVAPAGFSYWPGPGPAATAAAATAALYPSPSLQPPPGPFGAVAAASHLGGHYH
# Procedure, shortened: (§1)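 Binding signal is given per hexamer as its read frequency for a factor divided by its frequency in the tag-only sample. GST-fused human transcription factors were expressed in yeast, captured on glutathione beads, barcoded with DNA and pooled with that sample, then incubated with 200 nmole of a 16-mer random double-stranded DNA library in Tris/NaCl/DTT/glycerol buffer for 30 min at room temperature. The pools were then washed, crosslinked, proximity-ligated, amplified by PCR and sequenced on an Illumina NextSeq500.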
# ETV5 = ETV5 (Homo sapiens, UniProt P41161 1-510); conditions: protein: recombinant; tags: N-terminal GST; dsDNA, one strand shown
# ETV5, sequence (P41161 whole entry): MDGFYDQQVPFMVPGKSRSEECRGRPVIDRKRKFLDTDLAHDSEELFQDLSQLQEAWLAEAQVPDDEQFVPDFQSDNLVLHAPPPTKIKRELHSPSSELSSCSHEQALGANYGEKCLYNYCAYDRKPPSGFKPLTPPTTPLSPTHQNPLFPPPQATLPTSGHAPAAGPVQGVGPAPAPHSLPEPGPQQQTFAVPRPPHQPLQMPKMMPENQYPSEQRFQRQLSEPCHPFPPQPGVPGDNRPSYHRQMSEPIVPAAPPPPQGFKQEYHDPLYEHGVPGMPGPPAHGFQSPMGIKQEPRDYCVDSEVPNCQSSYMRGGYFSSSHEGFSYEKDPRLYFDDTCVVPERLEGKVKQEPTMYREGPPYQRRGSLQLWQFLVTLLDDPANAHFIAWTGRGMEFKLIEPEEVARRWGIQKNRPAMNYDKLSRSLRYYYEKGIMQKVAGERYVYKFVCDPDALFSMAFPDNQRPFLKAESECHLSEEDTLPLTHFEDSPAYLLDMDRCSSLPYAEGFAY
# Procedure, shortened: as §1
# HSF1 = HSF1 (Homo sapiens, UniProt Q00613 1-529); conditions: protein: recombinant; tags: N-terminal GST; chain copies: 3; dsDNA, one strand shown
# HSF1, sequence (Q00613 whole entry): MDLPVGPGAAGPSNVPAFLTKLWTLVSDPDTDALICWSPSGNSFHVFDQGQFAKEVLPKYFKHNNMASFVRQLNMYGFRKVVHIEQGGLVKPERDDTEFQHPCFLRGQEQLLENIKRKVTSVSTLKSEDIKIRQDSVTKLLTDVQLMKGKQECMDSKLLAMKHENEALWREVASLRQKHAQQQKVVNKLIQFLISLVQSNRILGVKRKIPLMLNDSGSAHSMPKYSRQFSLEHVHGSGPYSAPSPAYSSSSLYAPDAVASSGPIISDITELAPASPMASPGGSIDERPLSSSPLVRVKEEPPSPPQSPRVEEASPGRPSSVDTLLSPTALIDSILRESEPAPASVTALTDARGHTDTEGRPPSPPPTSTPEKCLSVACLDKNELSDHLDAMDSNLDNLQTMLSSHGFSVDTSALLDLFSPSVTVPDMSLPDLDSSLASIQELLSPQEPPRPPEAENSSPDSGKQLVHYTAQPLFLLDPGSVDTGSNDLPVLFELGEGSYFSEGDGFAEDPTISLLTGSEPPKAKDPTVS
# Procedure, shortened: as §1
# SPIC = target: T2, SPIC (Homo sapiens, UniProt Q8N5J4 1-248); conditions: protein: recombinant; tags: N-terminal GST; dsDNA, one strand shown
# T2 sequence: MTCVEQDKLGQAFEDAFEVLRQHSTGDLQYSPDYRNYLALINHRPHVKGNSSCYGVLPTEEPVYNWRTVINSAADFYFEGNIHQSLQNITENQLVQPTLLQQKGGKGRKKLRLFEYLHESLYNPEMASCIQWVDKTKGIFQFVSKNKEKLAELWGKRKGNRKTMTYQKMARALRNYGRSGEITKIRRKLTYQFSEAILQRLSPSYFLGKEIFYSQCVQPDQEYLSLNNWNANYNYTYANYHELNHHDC
# Procedure, shortened: as §1
# ELF4 = ELF4 (Homo sapiens, UniProt Q99607 1-663); conditions: protein: recombinant; tags: N-terminal GST; dsDNA, one strand shown
# ELF4, sequence (Q99607 whole entry): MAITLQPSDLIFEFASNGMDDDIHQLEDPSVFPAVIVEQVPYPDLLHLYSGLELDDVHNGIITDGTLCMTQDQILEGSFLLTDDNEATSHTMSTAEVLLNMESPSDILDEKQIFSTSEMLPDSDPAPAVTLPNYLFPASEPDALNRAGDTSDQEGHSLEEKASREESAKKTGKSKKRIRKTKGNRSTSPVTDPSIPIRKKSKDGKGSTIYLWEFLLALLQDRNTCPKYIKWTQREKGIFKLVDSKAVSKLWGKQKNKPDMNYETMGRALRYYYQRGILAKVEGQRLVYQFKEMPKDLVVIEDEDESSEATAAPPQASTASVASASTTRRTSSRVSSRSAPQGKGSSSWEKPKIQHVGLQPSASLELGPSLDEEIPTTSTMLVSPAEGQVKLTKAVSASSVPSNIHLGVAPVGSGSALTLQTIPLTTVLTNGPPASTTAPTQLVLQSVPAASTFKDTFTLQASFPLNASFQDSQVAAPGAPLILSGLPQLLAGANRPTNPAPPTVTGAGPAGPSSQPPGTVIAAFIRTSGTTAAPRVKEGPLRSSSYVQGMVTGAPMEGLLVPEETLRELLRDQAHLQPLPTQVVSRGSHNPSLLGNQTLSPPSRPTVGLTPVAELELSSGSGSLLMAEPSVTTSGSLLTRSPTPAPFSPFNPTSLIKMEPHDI
# Procedure, shortened: as §1
# ELK4 = target: T3, ELK4 (Homo sapiens, UniProt P28324-2 1-405); conditions: protein: recombinant; tags: N-terminal GST; dsDNA, one strand shown
# T3 sequence: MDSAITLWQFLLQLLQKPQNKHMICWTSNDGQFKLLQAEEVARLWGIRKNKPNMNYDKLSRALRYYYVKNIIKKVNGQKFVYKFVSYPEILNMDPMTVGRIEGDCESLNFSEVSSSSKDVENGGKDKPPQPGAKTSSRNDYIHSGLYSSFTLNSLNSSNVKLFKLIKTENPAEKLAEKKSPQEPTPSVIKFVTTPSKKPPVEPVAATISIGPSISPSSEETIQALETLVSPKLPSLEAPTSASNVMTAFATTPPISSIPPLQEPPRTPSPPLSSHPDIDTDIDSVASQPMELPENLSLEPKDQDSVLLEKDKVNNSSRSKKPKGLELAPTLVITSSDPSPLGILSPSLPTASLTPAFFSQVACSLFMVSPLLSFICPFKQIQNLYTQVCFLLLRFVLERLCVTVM
# Procedure, shortened: as §1
# ETV2 = target: T4, ETV2 (Homo sapiens, UniProt O00321 1-342); conditions: protein: recombinant; tags: N-terminal GST; dsDNA, one strand shown
# T4 sequence: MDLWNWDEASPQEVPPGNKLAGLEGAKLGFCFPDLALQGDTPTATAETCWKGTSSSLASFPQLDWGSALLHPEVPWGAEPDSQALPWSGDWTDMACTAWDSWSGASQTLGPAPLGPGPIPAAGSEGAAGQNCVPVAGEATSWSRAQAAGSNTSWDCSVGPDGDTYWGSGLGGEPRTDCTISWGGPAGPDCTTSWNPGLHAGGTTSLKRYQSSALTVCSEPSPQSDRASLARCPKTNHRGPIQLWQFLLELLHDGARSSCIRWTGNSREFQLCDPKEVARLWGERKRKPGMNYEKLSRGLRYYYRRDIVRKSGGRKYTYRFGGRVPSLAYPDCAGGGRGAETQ
# Procedure, shortened: as §1
# ELF3 = target: T5, ELF3 (Homo sapiens, UniProt P78545 1-371); conditions: protein: recombinant; tags: N-terminal GST; dsDNA, one strand shown
# T5 sequence: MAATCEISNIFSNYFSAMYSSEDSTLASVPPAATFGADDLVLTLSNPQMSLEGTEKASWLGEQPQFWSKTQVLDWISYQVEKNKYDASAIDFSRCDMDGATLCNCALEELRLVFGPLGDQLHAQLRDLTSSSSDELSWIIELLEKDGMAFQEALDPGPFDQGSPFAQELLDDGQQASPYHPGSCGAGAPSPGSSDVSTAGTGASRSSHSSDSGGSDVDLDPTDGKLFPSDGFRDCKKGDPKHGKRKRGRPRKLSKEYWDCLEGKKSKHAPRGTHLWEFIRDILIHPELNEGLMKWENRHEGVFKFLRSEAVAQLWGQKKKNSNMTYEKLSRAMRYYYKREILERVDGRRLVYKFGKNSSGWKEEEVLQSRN
# Procedure, shortened: as §1
# CRX = CRX (Homo sapiens, UniProt O43186 1-299); conditions: protein: recombinant; tags: N-terminal GST; dsDNA, one strand shown
# CRX, sequence (O43186 whole entry): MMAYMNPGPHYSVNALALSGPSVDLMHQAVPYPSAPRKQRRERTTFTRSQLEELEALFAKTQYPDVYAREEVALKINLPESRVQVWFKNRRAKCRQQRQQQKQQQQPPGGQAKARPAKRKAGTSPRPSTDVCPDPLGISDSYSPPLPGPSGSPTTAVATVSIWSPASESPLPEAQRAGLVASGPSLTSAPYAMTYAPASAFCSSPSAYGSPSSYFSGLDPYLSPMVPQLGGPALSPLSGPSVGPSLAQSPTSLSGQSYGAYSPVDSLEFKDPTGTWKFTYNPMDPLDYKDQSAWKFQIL
# Procedure, shortened: as §1
# ETV1 = ETV1 (Homo sapiens, UniProt P50549 1-477); conditions: protein: recombinant; tags: N-terminal GST; dsDNA, one strand shown
# ETV1, sequence (P50549 whole entry): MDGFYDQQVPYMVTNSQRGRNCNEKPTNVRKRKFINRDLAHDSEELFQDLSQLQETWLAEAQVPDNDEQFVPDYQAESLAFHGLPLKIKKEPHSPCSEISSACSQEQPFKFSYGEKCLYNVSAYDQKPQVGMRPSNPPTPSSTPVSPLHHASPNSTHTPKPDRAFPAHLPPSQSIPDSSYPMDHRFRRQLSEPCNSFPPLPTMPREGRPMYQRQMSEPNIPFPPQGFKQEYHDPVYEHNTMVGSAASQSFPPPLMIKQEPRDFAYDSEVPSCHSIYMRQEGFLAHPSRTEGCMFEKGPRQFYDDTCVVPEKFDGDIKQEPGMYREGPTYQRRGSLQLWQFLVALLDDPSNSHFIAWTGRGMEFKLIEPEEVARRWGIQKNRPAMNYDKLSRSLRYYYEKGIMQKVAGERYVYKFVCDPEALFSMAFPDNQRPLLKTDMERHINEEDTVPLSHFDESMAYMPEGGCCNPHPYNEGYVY
# Procedure, shortened: as §1
sequence,measurement,setting,value
TTCAGG,binding signal,FEV,"1.05 fold enrichment (6-mer frequency, TF over GST control)"
same,binding signal,ETV5,"1.13 fold enrichment (6-mer frequency, TF over GST control)"
same,binding signal,HSF1,"1.22 fold enrichment (6-mer frequency, TF over GST control)"
same,binding signal,SPIC,"1.13 fold enrichment (6-mer frequency, TF over GST control)"
same,binding signal,ELF4,"1.11 fold enrichment (6-mer frequency, TF over GST control)"
same,binding signal,ELK4,"1.19 fold enrichment (6-mer frequency, TF over GST control)"
same,binding signal,ETV2,"1.14 fold enrichment (6-mer frequency, TF over GST control)"
same,binding signal,ELF3,"1.07 fold enrichment (6-mer frequency, TF over GST control)"
same,binding signal,CRX,"1.01 fold enrichment (6-mer frequency, TF over GST control)"
same,binding signal,ETV1,"1.15 fold enrichment (6-mer frequency, TF over GST control)"
